Assay results published in PubChem BioAssay (NCATS).
Inconclusive results are not listed. A call without a number means that no potency is given here. Active and inactive are the calls of the source. The call rests on the fitted dose curve; in most records, active means well fitted curve in the direction sought with a large enough effect in the repeat runs; inconclusive means weak or mixed curves; inactive means no such curve, though single readings can be large; an effect the other way counts as inactive or inconclusive.

The compounds below were run against Cytochrome P450 2D6 (Homo sapiens) (UniProt P10635) (assay: Cytochrome P450 family 2 subfamily D member 6 (CYP2D6) small molecule antagonists: luciferase biochemical (cell-free) qHTS assay (AID 1645840)). Details: P450-Glo CYP2D6 enzyme, luciferin luminescence, 1 h; series mostly up to 57.4 µM.
Procedure, shortened: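 P450-Glo CYP2D6 system: proluciferin substrate converted by enzyme to luciferin, read by luminescence proportional to activity. Enzyme-substrate mix with compound 10 min at room temperature, then NADPH regeneration 1 h before detection reagent.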
Further: nearly all actives have a fitted effect of over 55% in size.

Cytochrome P450 2D6 (Homo sapiens), sequence (P10635 whole entry, looked up): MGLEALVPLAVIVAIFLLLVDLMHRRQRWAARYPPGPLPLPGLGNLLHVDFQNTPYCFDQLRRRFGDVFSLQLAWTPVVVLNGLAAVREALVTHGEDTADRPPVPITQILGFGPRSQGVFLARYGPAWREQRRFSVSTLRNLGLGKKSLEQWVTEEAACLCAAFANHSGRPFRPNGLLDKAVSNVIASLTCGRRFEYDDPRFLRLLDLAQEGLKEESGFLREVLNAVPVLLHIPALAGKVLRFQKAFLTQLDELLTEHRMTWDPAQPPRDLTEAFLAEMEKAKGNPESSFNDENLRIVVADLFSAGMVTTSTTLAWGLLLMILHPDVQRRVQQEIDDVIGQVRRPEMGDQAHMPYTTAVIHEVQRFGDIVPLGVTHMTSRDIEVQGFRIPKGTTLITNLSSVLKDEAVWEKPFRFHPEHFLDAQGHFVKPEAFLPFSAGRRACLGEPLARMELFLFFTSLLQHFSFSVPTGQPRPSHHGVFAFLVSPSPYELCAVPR

SMILES | Potency
O=C1CCC(=O)N1CO | inactive
CC[C@H]1OC(=O)[C@H](C)[C@@H](O[C@H]2C[C@@](C)(OC)[C@@H](O)[C@H](C)O2)[C@H](C)[C@@H](O[C@@H]2O[C@H](C)C[C@H](N(C)C)[C@H]2O)[C@](C)(O)C[C@@H](C)CN(C)[C@H](C)[C@@H](O)[C@]1(C)O | inactive
CCOc1ccc(S(=O)(=O)O)c2cccnc12 | inactive
CCCc1ccc(C(=O)O)cc1 | inactive
CC12CCC(C[N+](C)(CCC[N+](C)(C)C)C1)C2(C)C (stereo unspecified) | inactive
C[C@H](CCCC(C)(C)O)[C@H]1CC[C@H]2[C@@H]3CC=C4C[C@@H](O)CC[C@]4(C)[C@H]3CC[C@]12C | inactive
c1ccc2ccccc2c1 | inactive
CC(=O)NCCCS(=O)(=O)O | inactive
Nc1nccs1 | inactive
COC(=O)CCC[N+](C)(C)C | inactive
NC(=O)OCC(O)COc1ccc(Cl)cc1 (stereo unspecified) | inactive
CCCCC(=O)O[C@H]1CC[C@H]2[C@@H]3CCc4cc(O)ccc4[C@H]3CC[C@]12C | inactive
CO[C@H]1O[C@@H]2O[C@@]3(C)CC[C@H]4[C@H](C)CC[C@@H]([C@H]1C)[C@@]24OO3 | inactive
CC1(O)CCC(C(C)(C)O)CC1 (stereo unspecified) | inactive

The compounds below were run against Cytochrome P450 2C9 (Homo sapiens) (UniProt P11712) (assay: Cytochrome P450 family 2 subfamily C member 9 (CYP2C9) small molecule antagonists: luciferase biochemical (cell-free) qHTS assay (AID 1645842; further: potency means the concentration at half of the fitted maximal effect)). Details: P450-Glo CYP2C9 enzyme assay, luciferin luminescence; series mostly up to 57.4 µM.
Procedure, shortened: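 P450-Glo CYP2C9 system: proluciferin substrate with enzyme in mix containing 0.4% BSA, 10 min at room temperature, then NADPH regeneration solution added and incubated 1 h at 37C. Detection reagent stopped reaction; luminescence read after 20 min as RLU.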

Cytochrome P450 2C9 (Homo sapiens), sequence (P11712 whole entry, looked up): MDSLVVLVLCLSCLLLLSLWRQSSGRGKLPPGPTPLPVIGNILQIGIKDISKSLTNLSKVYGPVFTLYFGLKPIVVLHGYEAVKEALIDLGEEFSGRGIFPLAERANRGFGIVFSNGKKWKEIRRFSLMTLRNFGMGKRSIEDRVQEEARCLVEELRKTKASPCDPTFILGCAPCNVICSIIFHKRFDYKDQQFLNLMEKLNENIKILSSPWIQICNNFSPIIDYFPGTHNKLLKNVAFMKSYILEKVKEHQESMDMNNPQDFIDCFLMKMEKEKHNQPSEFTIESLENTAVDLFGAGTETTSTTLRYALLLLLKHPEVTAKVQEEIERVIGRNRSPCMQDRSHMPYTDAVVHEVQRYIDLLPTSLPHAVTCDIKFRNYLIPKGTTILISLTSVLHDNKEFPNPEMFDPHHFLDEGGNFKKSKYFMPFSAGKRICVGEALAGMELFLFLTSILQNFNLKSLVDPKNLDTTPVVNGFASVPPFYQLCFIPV

SMILES | Potency
Cc1cc(-c2ccc(N=Nc3c(S(=O)(=O)O)cc4cc(S(=O)(=O)O)cc(N)c4c3O)c(C)c2)ccc1N=Nc1c(S(=O)(=O)O)cc2cc(S(=O)(=O)O)cc(N)c2c1O | 15.1 µM (active)
COC(=O)C(CN)c1c[nH]c2ccc(OC)cc12 (stereo unspecified) | inactive
O=C1CCC(=O)N1CO | inactive
CC[C@H]1OC(=O)[C@H](C)[C@@H](O[C@H]2C[C@@](C)(OC)[C@@H](O)[C@H](C)O2)[C@H](C)[C@@H](O[C@@H]2O[C@H](C)C[C@H](N(C)C)[C@H]2O)[C@](C)(O)C[C@@H](C)CN(C)[C@H](C)[C@@H](O)[C@]1(C)O | inactive
CCOc1ccc(S(=O)(=O)O)c2cccnc12 | inactive
CCCc1ccc(C(=O)O)cc1 | inactive
CC(C)=CCC/C(C)=C/CC/C(C)=C/CC/C(C)=C/CC1=C(C)C(=O)c2ccccc2C1=O | 8.49 µM (active)
CC12CCC(C[N+](C)(CCC[N+](C)(C)C)C1)C2(C)C (stereo unspecified) | inactive
C[C@H](CCCC(C)(C)O)[C@H]1CC[C@H]2[C@@H]3CC=C4C[C@@H](O)CC[C@]4(C)[C@H]3CC[C@]12C | inactive
c1ccc2ccccc2c1 | inactive
Cc1c(C)c2c(c(C)c1OC(=O)CCC(=O)O)CC[C@@](C)(CCC[C@H](C)CCC[C@H](C)CCCC(C)C)O2 | 21.3 µM (active)
C[C@H](NCCc1ccc(O)cc1)[C@H](O)c1ccc(O)cc1 | inactive
CC(=O)NCCCS(=O)(=O)O | inactive
CCOC(=O)[C@@H](N)CS | 10.7 µM (active)
Cn1c(O)c(N=NC(N)=S)c2ccccc21 | 9.52 µM (active)
Nc1nccs1 | inactive
COC(=O)CCC[N+](C)(C)C | inactive
O=C(O)c1cc(N=Nc2ccc(O)c(C(=O)O)c2)ccc1O | 10.7 µM (active)
NC(=O)OCC(O)COc1ccc(Cl)cc1 (stereo unspecified) | inactive
CCCCC(=O)O[C@H]1CC[C@H]2[C@@H]3CCc4cc(O)ccc4[C@H]3CC[C@]12C | 19 µM (active)
CO[C@H]1O[C@@H]2O[C@@]3(C)CC[C@H]4[C@H](C)CC[C@@H]([C@H]1C)[C@@]24OO3 | 39.8 µM (active)
CC1(O)CCC(C(C)(C)O)CC1 (stereo unspecified) | inactive
